What all share (test): NCI-60 one-dose screen, 48 h (100 = growth as untreated, 0 = no growth, -100 = all killed)
Settings in all cases: 10 µM unless noted

For assay [1], the system named is HCT-15 colon.
The subject of assay [2] is HT29 colon.
Assay [3] concerns SNB-19 CNS.
Assay [4] concerns U251 CNS.
Assay [5] deals with PC-3 prostate.
In assay [6] the test system is SK-MEL-5 melanoma.
In assay [7] the test system is UACC-62 melanoma.
Assay [8] has as its system LOX IMVI melanoma.
Assay [9] has as its system SK-MEL-28 melanoma.
The test system of assay [10] is SK-MEL-2 melanoma.
Assay [11] concerns SN12C renal.
The test system of assay [12] is UO-31 renal.
Assay [13] has as its system TK-10 renal.
In assay [14] the test system is ACHN renal.
Assay [15] has as its system CAKI-1 renal.
In assay [16] the test system is A498 renal.
Assay [17] deals with CCRF-CEM leukemia.
For assay [18], the system named is MOLT-4 leukemia.
The subject of assay [19] is EKVX NSCLC.

Each structure is given as a SMILES string. The panel holds about 83,000 compounds, 20% with a hit somewhere; the sample as a whole holds those more often.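 For each line, cells grew in 96-well plates with the test compound present at a single concentration for 48 hours.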 Values without a mark were called inactive. The source made the active and inactive calls. How the source made its calls: active means growth percent below 10; inactive means the rest.

For `COc1cc(-c2nn(-c3cccc(NC(=O)Nc4ccc(Cl)c(C(F)(F)F)c4)c3)cc2-c2ccncc2)ccc1Cl`, the growth in [1] is 9.91% (active); in assay [2] it was -0.5% (active); in assay [3], 26.4%; in [4] it was -20.9% (active); in assay [5], -19% (active); in [6], -65.3% (active). The growth was -43.8% (active) in assay [7]; 1.06% (active) in assay [8]; 8.8% (active) in assay [9]; -57.8% (active) in [10]; 12.6% in assay [11]; 11% in assay [12]. For the same compound, the growth was 12.6% in [13]; 9.33% (active) in assay [14]; 14.7% in assay [15]; -6.71% (active) in assay [16]; -8.04% (active) in assay [17]; -2.38% (active) in [18].

For `COc1ccc(OC)c(C2OC(c3ccc4ccccc4c3O)=NN2C(C)=O)c1` (configuration not stated), the growth is 62% in assay [1]; 61.1% in [2]; 81.1% in assay [3]; 83.3% in [4]; 59.3% in assay [5]; 58.4% in assay [6]. Moreover, the growth was 69.1% in assay [7]; 63.9% in assay [8]; 78.6% in [9]; 60.7% in [10]; 80.6% in assay [11]; 63.4% in assay [12]. Moreover, the growth in [13] was 80.7%; in assay [14], 69.5%; in assay [15], 87.6%; in [16], 37.4%; in [17] it was 69.2%; in assay [18], 61.8%.

Take `COc1cc(-c2nn(-c3cccc(NC(=O)c4ccccc4)c3)cc2-c2ccncc2)ccc1Cl`: the growth is 19.2% in [1]; 2.03% (active) in [2]; 50% in [3]; 13.5% in [4]; 10.5% in assay [5]; -49.4% (active) in assay [6]. In addition, the growth in assay [7] was 32.5%; in assay [8], 17.4%; in [9], 34.4%; in assay [10], -42.5% (active); in assay [11], 28.8%; in assay [12], 29.8%. The growth in assay [13] was 31%; in assay [14] it was 32.3%; in assay [15], 40.6%; in [16] it was -23.2% (active); in assay [17] it was 2.06% (active); in assay [18], 0.658% (active).

With `O=C(Nc1cccc(-n2cc(-c3ccncc3)c(-c3ccc(Cl)c(O)c3)n2)c1)Nc1cccc(C(F)(F)F)c1`, the growth was 18.2% in assay [1]; 77.8% in [2]; 32.5% in assay [3]; 15.8% in assay [4]; 4.28% (active) in assay [5]; -25.5% (active) in [6]. In addition, the growth was 10.4% in [7]; 23.8% in assay [8]; 29.4% in assay [9]; -25.7% (active) in assay [10]; 14.6% in assay [11]; 24.8% in [12]. The growth in assay [13] is 21.9%; in assay [15], 30.1%; in assay [16], 17.7%; in assay [17] it was 10.6%; in assay [18], 12.5%.

For `COc1cc(-c2nn(-c3cccc(NC(=O)c4cccc(C(F)(F)F)c4)c3)cc2-c2ccncc2)ccc1Cl`, the growth in assay [1] is 12.8%; in assay [2], -12.1% (active); in assay [3], 47.3%; in assay [4], 13.1%; in [5], 4.39% (active); in [6], -33% (active). Besides, the growth was 27.2% in [7]; 11.4% in assay [8]; 32.5% in assay [9]; -38.6% (active) in assay [10]; 34.4% in assay [11]; 25.1% in [12]. The growth in [13] is 8.08% (active); in assay [14], 31.6%; in assay [15], 44.7%; in assay [16], -19% (active); in [17], 3.1% (active); in [18], 8.63% (active).

On to `O=S(=O)(NCCNc1nccc(-c2c(-c3cccc(O)c3)nc3sccn23)n1)c1ccc(F)cc1`, for which the growth in [1] was 81%; in assay [2], 38.3%; in [3], 111%; in [4], 79.4%; in assay [5], 65.7%; in [6], 39.8%. Besides, the growth in assay [7] is 16.7%; in assay [8], 38.5%; in assay [9], 43.5%; in assay [10], 41.7%; in assay [11] it was 63.9%; in assay [12], 83.4%. For the same compound, the growth in assay [13] was 108%; in assay [14], 60.2%; in assay [15] it was 82.7%; in assay [16], 76.4%; in [17], 41.7%; in assay [18], 44.5%.

Regarding `COc1ccc(-c2nc(/C=C3/C(=O)Nc4ccc(F)cc43)c3ccccn23)cc1`, the growth in assay [1] is 107%; in assay [2], 103%; in assay [3], 101%; in [4], 88.3%; in [5], 108%; in assay [6], 102%. For the same compound, the growth was 106% in assay [7]; 92.7% in assay [8]; 105% in [9]; 112% in assay [10]; 123% in [19]; 106% in assay [11]. The growth in assay [12] was 97%; in assay [14], 96.5%; in [15] it was 98.2%; in assay [17], 93.9%; in assay [18] it was 91.8%.

`CC(C)(C)n1cc(-c2ccnc(NCCNS(=O)(=O)c3ccc(Cl)cc3)c2)c(-c2cccc(O)c2)n1`: the growth in [1] was 15.1%; in [2], 16.6%; in [3] it was 76.6%; in [4] it was 46.1%; in [5], 34.5%; in [6] it was 25%. The growth is 71.7% in [7]; 41.5% in assay [8]; 63.3% in assay [9]; 74.3% in assay [10]; 60.2% in [19]; 61.6% in assay [11]. Besides, the growth in assay [12] is 49.6%; in assay [14], 76.8%; in assay [15], 71.8%; in assay [16] it was 69.4%; in assay [17] it was 50.3%; in assay [18], 31.9%.

For the origin of these results see PubChem BioAssay (NCI).
